# Experimental data published in PubChem BioAssay (NCATS).
# Where “and” joins values, the source holds several entries; their conditions need not be identical. Equal values may be shown once. Values without a mark were called inactive. Records with an inconclusive call do not appear. A call without a number means that no potency is given here. For some of these results: Potency and affinity values are given separately. Calls of active or inactive are those of the source. Unless noted, the rule behind the calls is not given here.
# Assays:
# [1] = qHTS Assay for Identifying Gametocytocidal Compounds (AID 743244; active = well fitted curve in the direction sought with a large enough effect; an effect the other way counts as inactive or inconclusive; note: potency is the fitted concentration of half-maximal effect;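 for max response: actives lower the fluorescent signal which means gametocytes are killed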); settings: P. falciparum 3D7 stage III-V gametocytes, alamarBlue, 72 h; max response: hits give low values
# Summary of the method: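 Compounds are pinned into medium, gametocytes (stage III–V, 3D7, 20,000 cells/well) added, and plates held 72 h at 37 °C in 5% CO2. AlamarBlue follows for 24 h before fluorescence reading.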
# [2] = qHTS assay for cell viability of HEK293 cells (AID 743288; active = well fitted curve in the direction sought with a large enough effect; an effect the other way counts as inactive or inconclusive; note: nearly all actives have a fitted effect of over 50% in size; note: potency is the fitted concentration of half-maximal effect); settings: ATP luminescence (CellTiter-Glo), 18 h; max response: hits give low values
# Summary of the method: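 Parental HEK293 cells, 2,000 per well, preincubated at least 5 h at 37 C, then exposed to compounds in DMSO for 18 h at 37 C. Viability by CellTiter-Glo ATP luminescence after 30 min at room temperature.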
# [3] = qHTS assay for cell viability of the p53RE-bla HCT-116 cell line (AID 743292; active = well fitted curve in the direction sought with a large enough effect; an effect the other way counts as inactive or inconclusive; note: nearly all actives have a fitted effect of over 55% in size; note: potency is the fitted concentration of half-maximal effect)
# Summary of the method: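 ATP-based luminescence, 16 h compound exposure at 37 C, p53RE-bla HCT-116 cells at 4,000/well.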
# [4] = Ebola virus entry assay, ratio channel
# [5] = Ebola virus entry assay, green channel fluorescence
# [6] = Ebola virus entry assay, reporter ratio channel; Channel type: primary
# [7] = Ebola virus entry assay, blue channel (ratio component)
compound,measurement,setting,value
CCOP(=O)(NC(C)C)Oc1ccc(SC)c(C)c1 (stereo not given),max response,[1],14.8%
same,max response,[2],-28.9% and -13.9%
same,Potency,[3],inactive
same,outcome,[4],inactive
same,outcome,[5],inactive
same,outcome,[6],inactive
same,outcome,[7],inactive
CCO/N=C(\CC)C1=C(O)CC(c2c(C)cc(C)cc2C)CC1=O (stereo not given),max response,[1],13.9%
same,max response,[2],-20.6%
same,Potency,[3],inactive
same,outcome,[4],inactive
same,outcome,[5],inactive
same,outcome,[6],inactive
same,outcome,[7],inactive
O=S(=O)(c1ccc(Cl)cc1)c1ccc(Cl)cc1,max response,[1],-16%
same,max response,[2],-6.49% and -9.97% and -17.8%
same,Potency,[3],inactive
same,outcome,[4],inactive
same,outcome,[5],inactive
same,outcome,[6],inactive
same,outcome,[7],inactive
Nc1ccc(N=Nc2ccccc2)cc1,max response,[1],11.9%
same,max response,[2],-0.712%
same,Potency,[3],inactive
same,outcome,[4],inactive
same,outcome,[5],inactive
same,outcome,[6],inactive
C=CCC1=C(C)C(OC(=O)C2C(C=C(C)C)C2(C)C)CC1=O (stereo not given),max response,[1],-9.3%
same,max response,[2],-9.9% and -17.4%
same,Potency,[3],inactive
same,outcome,[4],inactive
same,outcome,[5],inactive
same,outcome,[6],inactive
same,outcome,[7],inactive
CCCCC(CC)COC(=O)/C=C/c1ccc(OC)cc1 (stereo not given),outcome,[4],inactive
same,outcome,[5],inactive
same,outcome,[6],inactive
same,outcome,[7],inactive
COc1ncnc(NS(=O)(=O)c2ccc(N)cc2)c1OC,outcome,[5],inactive
same,outcome,[6],inactive
same,outcome,[7],inactive
Nc1cccc2c(N)cccc12,Potency,[1],25.1 µM (active)
same,outcome,[4],inactive
same,AC50,[6],35.5 µM (active)
Fc1cc(Br)ccc1CBr,outcome,[5],inactive
same,outcome,[6],inactive
same,outcome,[7],inactive
COc1c(N2CCNC(C)C2)c(F)cc2c(=O)c(C(=O)O)cn(C3CC3)c12 (stereo not given),outcome,[5],inactive
same,outcome,[6],inactive
same,outcome,[7],inactive
[O-][n+]1cccc(CO)c1,outcome,[5],inactive
same,outcome,[6],inactive
same,outcome,[7],inactive
N[C@H]1C(O)O[C@H](CO)[C@@H](O)[C@@H]1O (stereo not given in full),outcome,[5],inactive
same,outcome,[6],inactive
same,outcome,[7],inactive
[Cl][In]([Cl])[Cl],outcome,[5],inactive
CCCCCCCCCCC(CO)CCCCCCCC (stereo not given),outcome,[5],inactive
same,outcome,[6],inactive
same,outcome,[7],inactive
C[C@@H](N)C(=O)O,outcome,[5],inactive
same,outcome,[6],inactive
same,outcome,[7],inactive
CCCCC(CC)COC(=O)c1ccc(N(C)C)cc1 (stereo not given),outcome,[5],inactive
same,outcome,[6],inactive
same,outcome,[7],inactive
Cc1cccc(C)c1NC(=O)c1ccccc1C(=O)O,outcome,[5],inactive
same,outcome,[6],inactive
same,outcome,[7],inactive
CC(=O)[O][Hg][c]1ccccc1,Potency,[1],1.12 µM (active)
same,Potency,[2],7.08 µM (active) and 22.4 µM (active)
same,Potency,[3],8.91 µM (active) and 10 µM (active)
same,AC50,[4],4.47 µM (active)
same,AC50,[6],4.47 µM (active)
Cc1c(C)c2c(c(C)c1OC(=O)c1cccnc1)CC[C@@](C)(CCC[C@H](C)CCC[C@H](C)CCCC(C)C)O2,outcome,[5],inactive
same,outcome,[6],inactive
same,outcome,[7],inactive
Nc1c(Cl)c(Cl)c(Cl)c(Cl)c1Cl,max response,[1],4.37%
same,max response,[2],-4.75%
same,Potency,[3],inactive
same,outcome,[4],inactive
same,outcome,[6],inactive
same,outcome,[7],inactive
[O-][n+]1cccc(/C(Cl)=N/OC[C@@H](O)CN2CCCCC2)c1,outcome,[5],inactive
same,outcome,[6],inactive
same,outcome,[7],inactive
CCN1CCN(c2cc3c(cc2F)c(=O)c(C(=O)O)cn3C2CC2)CC1,outcome,[5],inactive
same,outcome,[6],inactive
same,outcome,[7],inactive
O=C(Nc1cccc(C2=NCCN2)c1)Nc1cccc(C2=NCCN2)c1,outcome,[5],inactive
same,outcome,[6],inactive
same,outcome,[7],inactive
COc1cc2c(cc1OC)C(=O)CC2,outcome,[5],inactive
same,outcome,[6],inactive
same,outcome,[7],inactive
O=S(=O)(O)C(F)(F)C(F)(F)C(F)(F)C(F)(F)F,max response,[1],-9.45%
same,max response,[2],-11.1% and -18%
same,Potency,[3],inactive
same,outcome,[4],inactive
same,outcome,[6],inactive
Nc1nc2ccc([N+](=O)[O-])cc2s1,outcome,[4],inactive
same,outcome,[6],inactive
O=C(O)CC(O)C(=O)O (stereo not given),outcome,[5],inactive
same,outcome,[6],inactive
same,outcome,[7],inactive
Cc1ccccc1N=Nc1ccc(N=Nc2c(O)ccc3ccccc23)c(C)c1,outcome,[5],inactive
same,outcome,[6],inactive
same,outcome,[7],inactive
O=C(O)c1ccccn1,outcome,[5],inactive
same,outcome,[6],inactive
same,outcome,[7],inactive
CCCN(CCC)c1c([N+](=O)[O-])cc(S(N)(=O)=O)cc1[N+](=O)[O-],max response,[2],-4.88%
same,Potency,[3],inactive
same,AC50,[4],8.91 µM (active)
same,AC50,[6],8.91 µM (active)
C[C@]12C[C@H](O)[C@H]3[C@@H](CCC4=CC(=O)CC[C@@]43C)[C@@H]1CC[C@@H]2C(=O)CO,outcome,[5],inactive
same,outcome,[6],inactive
same,outcome,[7],inactive
CCCCOC(=O)c1ccccc1C(=O)OCc1ccccc1,max response,[1],13.2%
same,max response,[2],-13.6% and -13.5%
same,Potency,[3],inactive
same,outcome,[4],inactive
same,outcome,[6],inactive
same,outcome,[7],inactive
CCOC(=O)C(=O)CCCCCCl,outcome,[5],inactive
same,outcome,[6],inactive
same,outcome,[7],inactive
CCCCCCCCOc1ccc(C(=O)c2ccccc2)c(O)c1,outcome,[5],inactive
same,outcome,[6],inactive
same,outcome,[7],inactive
CC(=O)N[C@@H](CCC(N)=O)C(=O)O,outcome,[5],inactive
same,outcome,[6],inactive
same,outcome,[7],inactive
NCCS,outcome,[5],inactive
same,outcome,[6],inactive
same,outcome,[7],inactive
CCOC(=O)c1c(C)n(C)c2ccc(O)cc12,outcome,[5],inactive
same,outcome,[6],inactive
same,outcome,[7],inactive
CN1CCN(c2c(F)cc3c(=O)c(C(=O)O)cn4c3c2OCN4C)CC1,outcome,[5],inactive
same,outcome,[6],inactive
same,outcome,[7],inactive
O=[N+]([O-])c1cccc(S(=O)(=O)NCCNS(=O)(=O)c2cccc([N+](=O)[O-])c2)c1,outcome,[5],inactive
same,outcome,[6],inactive
same,outcome,[7],inactive
